Each structure is given as a SMILES string. Values without a mark were called inactive. How the calls were made is not given here.

The target of this experiment is Pantothenate synthetase (Mycobacterium tuberculosis (strain ATCC 25618 / H37Rv)) (UniProt P9WIL5). Description: Coupled enzyme confirmation of inhibitors against recombinant Mtb PanC (AID 375).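 Further: 0% = full reaction with vehicle and 100% = no enzyme background.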 The conditions noted are these: coupled enzyme assay; at 10 µM, hits give high values.
Sequence of Pantothenate synthetase (Mycobacterium tuberculosis (strain ATCC 25618 / H37Rv)) (P9WIL5 whole entry, looked up): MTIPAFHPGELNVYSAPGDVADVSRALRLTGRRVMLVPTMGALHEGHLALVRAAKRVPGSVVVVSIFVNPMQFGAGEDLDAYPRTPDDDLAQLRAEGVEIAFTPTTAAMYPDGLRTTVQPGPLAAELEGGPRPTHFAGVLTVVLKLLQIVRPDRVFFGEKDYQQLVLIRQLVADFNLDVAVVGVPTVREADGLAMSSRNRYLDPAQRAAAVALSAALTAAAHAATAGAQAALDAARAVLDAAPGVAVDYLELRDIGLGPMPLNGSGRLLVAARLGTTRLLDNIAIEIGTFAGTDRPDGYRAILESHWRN
Broadly, the inhibition is the share of the control response that was lost under treatment. Regarding `COc1ccc(S(=O)(=O)N2Cc3ccccc3CC2C(=O)Nc2ccc(O)cc2)cc1OC` (stereo not given), the inhibition is 10%. For `Cc1ccccc1Cn1ccc(NC(=O)c2cnn3c(C(F)(F)F)cc(-c4ccco4)nc23)n1`, the inhibition was 5%. In the case of `CCOc1ccc(NC(=O)c2ccccc2O)cc1` it was 0%.

For `CC(C)OP(=O)(c1ccc(N(C)C)cc1)C(O)c1ccccc1F` (stereo not given), the inhibition is 0%. On to `Cc1ccccc1N(CC(=O)NCC1CCCO1)C(=O)C1(C)CC(=O)N=C2C=CC=CN21` (stereo not given), for which the inhibition is 0%. `COc1cc(NC(=O)c2ccc(COCC(F)(F)F)o2)cc(OC)c1OC`: the inhibition is 7%. Under `COc1cc(C(=O)N2CCC(c3nc(-c4cccnc4)no3)CC2)cc(OC)c1OC` stands 0%; under `CCOC(=O)c1sc(NC(=O)COC(=O)Cn2cnc3ccccc32)c(C(=O)OCC)c1C`, 3%. With `COc1ccc(NC(=O)COc2ccccc2)c(OC)c1`, the inhibition is 0%. Consider `COc1cccc(-c2csc3nc[nH]c(=O)c23)c1`, for which the inhibition was 3%. Take `CC1=C(C(=O)OCCOC(C)C)C(c2cc3c(cc2Br)OCO3)C2=C(CCCC2=O)N1` (stereo not given): the inhibition was 0%. Under `Cc1cc(NC(=O)COC(=O)c2cccc(S(=O)(=O)N3CCOCC3)c2)no1` stands 1%; under `CCOc1ccc2[nH]c(=O)c(C(c3nnnn3CC3CCCO3)N3CCc4ccccc4C3)cc2c1` (stereo not given), 0%. For the compound `Cc1nn(Cc2ccccc2)c2c1C(c1ccncc1)C(C#N)=C(N)O2` (stereo not given), the inhibition was 0%. In the case of `CCSc1nc2c(c(=O)n(C)c(=O)n2C)n1Cc1ccc(Cl)cc1` it was 4%; in that of `CCOC(=O)c1[nH]c2ccc(C)cc2c1NC(=O)CN1CCCCC1`, 3%; in that of `Cc1ccccc1Cn1cc(/C=N/n2cnnc2)c2ccccc21`, 0%. In the case of `Cn1c(=O)c2c(nc(CN3CCc4ccccc4C3)n2Cc2cccc(Cl)c2)n(C)c1=O` it was 0%; in that of `Cc1ccc(Cn2c(C(=O)NCCCN3CCOCC3)cc3sccc32)cc1`, 2%; in that of `CCOC(=O)CNC(=O)Nc1nnc(-c2ccc(OCC)cc2)o1`, 5%.

With `COc1cccc(NC(=O)COc2ccccc2C(N)=O)c1`, the inhibition was 0%. In the case of `O=S(=O)(NC1CCCC1)c1ccc(S(=O)(=O)N2CCc3ccccc32)cc1` it was 0%; in that of `NC(Cc1ccc(Oc2ccc(O)cc2)cc1)C(=O)O` (stereo not given), 0%; in that of `COc1ccc(C(=O)CSc2nc(C)cc(=O)[nH]2)cc1`, 0%. Regarding `CCN(CC)C(=O)C1CCN(CC2CC=CCC2)CC1` (stereo not given), the inhibition was 0%. In the case of `O=C(Nc1cc(C(F)(F)F)ccc1Cl)C1CCN(c2nnc(-n3cccc3)s2)CC1` it was 3%. For `O=C(c1cc(-c2cccc(O)c2)on1)N1CCN(C(c2ccccc2)c2ccccc2)CC1`, the inhibition was 8%. Take `C[C@H]1C[C@H]2[C@@H]3CCC4=CC(=O)C=C[C@]4(C)[C@@]3(Cl)[C@@H](O)C[C@]2(C)[C@@]1(O)C(=O)CO`: the inhibition was 4%. For `Cc1ccc(C)c(-n2c(CNC(=O)c3ccco3)nnc2SCC(=O)Nc2nnc(C)s2)c1`, the inhibition was 0%. In the case of `CC(C)Sc1nc2c(c(=O)n1-c1ccc(F)cc1)SCC2` it was 1%; in that of `COc1ccc(CN2C(=O)[C@@H]3C(c4ccc(F)cc4)=NO[C@@H]3C2=O)cc1`, 2%. Under `CSc1nc(=NC(C)=O)ss1` stands 0%; under `Cn1cccc1C1NC(=O)c2c(sc3c2CCC(C(C)(C)C)C3)N1` (stereo not given), 3%; under `CCn1nccc1C(=O)Nc1nccs1`, 5%. Under `CCC(Sc1ccc2nnc(-c3ccc(F)cc3)n2n1)C(=O)OC` (stereo not given) stands 0%; under `COC(=O)c1cc2ccsc2n1Cc1nc(-c2ccc(OC)cc2)oc1C`, 9%; under `CCOc1cc(C2CC(=O)N3CN(C4CCCCC4)CSC3=C2C#N)ccc1O` (stereo not given), 0%. In the case of `O=C(NC12CC3CC(CC(C3)C1)C2)N1CCN(C(=O)C2CCCO2)CC1` (stereo not given), the inhibition was 7%. Consider `Cc1ccc2nc(-c3ccc4c(c3)OCCO4)cc(C(=O)O)c2c1`, for which the inhibition is 0%. Under `CCCn1c(SCC(=O)N2CCCc3ccccc32)nnc1-c1ccccn1` stands 3%.

The record behind these values is PubChem BioAssay.
